Records with an inconclusive call do not appear. Values without a mark were called inactive. Active and inactive are the calls of the source. Calls follow the shape of the dose curve; as a rule, active = well fitted cell-killing curve with a large enough effect in the repeat runs; inconclusive = weak or mixed curves, or effect the other way; inactive = flat fitted curve, though single readings scatter.
% is scaled to controls: 0 for no effect and ±100 for the full control effect; potency is read from the fitted curve at half-maximal effect.

The nature of the test: qHTS RealTime-Glo MT Cell Viability Assay in HEK293 cells - 40 hour (AID 1224874). Also: nearly all actives have a fitted effect of over 50% in size. The conditions noted are these: RealTime-Glo luminescence; max response: stronger effect = lower value. The text has this:
U.S. Tox21 Program National Center for Advancing Translational Sciences [NCATS] NIH Chemical Genomics Center [NCGC] U.S. Environmental Protection Agency [EPA] National Institutes of Environmental Health Sciences [NIEHS] National Toxicology Program [NTP] U.S. Food and Drug Administration [FDA] Tox21 Assay Overview: Measure of cell viability is critical in the cell-base assay. Analysis of cell viability is necessary for the characterization of cell responses to cytotoxic drugs and environmental stress. A RealTime-Glo MT Cell Viability Assay to monitor cell viability in real time of continues cell culture during 40 hours of compound treatment was used to screen Tox21 10K library compounds in Hek293 cells. The RealTime-Glo MT Cell Viability Assay is a nonlytic, homogeneous, bioluminescent method to measure cell viability in real time using a simple, plate-based method. The assay involves adding NanoLuc luciferase and a cell-permeant prosubstrate to cells in culture. Viable cells reduce the proprietary prosubstrate to generate a substrate for NanoLuc luciferase. This substrate diffuses from cells into the surrounding culture medium, where it is rapidly used by the NanoLuc Enzyme to produce a luminescent signal. The signal correlates with the number of viable cells, making the assay well suited for cytotoxicity studies.
Tox21 Assay Protocol Summary: The mixture of Hek293 cell suspension and reagents were dispensed at 600cells/6 ul/well in 1536-well tissue culture treated black solid bottom plates using a Multidrop dispenser. After the assay plates were incubated at a 37 C/5% CO2 incubator for 5 hours, 23 nL of compounds dissolved in DMSO, positive and negative controls was transferred to the assay plate by a pintool work station. The plates were incubated at 37 C for 40 hours. The luminescence intensity were measured at 0h, 8h, 16h, 24h, 32h and 40h time points using ViewLux plate reader during compound treatment.
For orientation: Quantitative high-throughput screening tests each substance at several concentrations.
With `CC(COCCO)OCCO` (stereo not given), the max response is 4.24%. The same measure, in the same setting: under `COc1cc(Cl)ccc1Oc1ccc(Cl)cc1Cl` stands -24.6%. On the same count and under the same terms, under `CCn1cc(C(=O)O)c(=O)c2cnc(N3CCNCC3)nc21` stands 6.48%; under `O=C(CS)Nc1ccccc1`, -18%; under `CCOCC(O)COc1ccc(NC(=O)CC[S+](C)C)cc1` (stereo not given), 1.67%. Same read-out and setting: under `O=[N+]([O-])c1ccc(NCCO)c(OCCO)c1` stands -13.3%; under `CC(=O)c1cccc([N+](=O)[O-])c1`, 3.17%; under `C/C(=C(\CCOP(=O)(O)O)SC(=O)c1ccccc1)N(C=O)Cc1cnc(C)nc1N`, 6.16%. On to `c1ccc(CNCCNCc2ccccc2)cc1`, for which the max response was 7.91%. On to `O=C(O)C1(C(=O)Nc2ccc(Cl)cc2Cl)CC1`, for which the max response is -17.6%.

For the compound `O=C(O)C(S)C(S)C(=O)O` (stereo not given), the max response was 3.09%. Still for that read-out and setting: under `CCNc1cc(O)ccc1C` stands 7.99%.

With `NCC(=O)O`, the max response is 8.51%.

For `CC(CSC(=O)c1ccccc1)C(=O)N1C[C@@H](Sc2ccccc2)C[C@H]1C(=O)O` (stereo not given in full), the max response is -5.01%.

As to `Cc1cccc(Nc2ccccc2)c1`, the max response was -10.8%.

For `COc1cc2nc(N3CCN(C(=O)C4COc5ccccc5O4)CC3)nc(N)c2cc1OC` (stereo not given), the Potency was 23.9 µM (active).

Take `CC1=CCCC(C)(C)C12CCC(C)O2` (stereo not given): the max response was -12.5%. Take `CN(C)CCN(Cc1ccccc1)c1ccccn1`: the max response was -27.7%.

As to `C=CCOC(=O)CCC1CCCCC1`, the max response was 4.81%. The same measure, in the same setting: under `OC[C@H]1O[C@@H](OCCc2ccc(O)cc2)[C@H](O)[C@@H](O)[C@@H]1O` stands 7.46%; under `Cc1ccc(N=Nc2c(O)c(C(=O)O)cc3ccccc23)c(S(=O)(=O)O)c1`, 1.56%. Still for that read-out and setting: under `C=CCOc1ccccc1OCC(O)CNC(C)C` (stereo not given) stands 4.45%. Consider `Nc1ncn([C@H]2C[C@H](O)[C@@H](CO)O2)c(=O)n1`, for which the max response is 2.14%. Still for that read-out and setting: under `OC(C#CCN1CCCC1)(c1ccccc1)c1ccccc1` stands -8.96%. On the same count and under the same terms, under `CCCCCCCCO[C@@H]1O[C@H](CO)[C@@H](O)[C@H](O)[C@H]1O` stands 4.48%; under `CC(=O)[O][Al]`, 3.87%. On the same count and under the same terms, under `Cc1cc(N)c2cc(NC(=O)Nc3ccc4nc(C)cc(N)c4c3)ccc2n1` stands -16.5%; under `CCO[C@H](Cc1ccc(OCCc2ccc(OS(C)(=O)=O)cc2)cc1)C(=O)O`, 10.3%; under `C[C@H](CCC(=O)O)[C@H]1CC[C@H]2[C@@H]3CC[C@@H]4C[C@H](O)CC[C@]4(C)[C@H]3C[C@H](O)[C@]12C`, -23.1%. For the compound `COc1ccc(C(=O)N2CCN(CC(=O)N3CCOCC3)CC2)cc1`, the max response is 2.37%.

On to `CCC(Cl)CCC(Cl)C(Cl)CC(Cl)C(Cl)C(Cl)CCl` (stereo not given), for which the max response was 0.988%. As for `CN(C)c1ccc(/C=C/c2ccc([N+](=O)[O-])cc2)cc1`, the max response was -4.38%. Turning to `CC(=O)c1ccc2c(c1)N(CCCN1CCC(CCO)CC1)c1ccccc1S2`, the Potency was 21.3 µM (active). As for `C=CC(=O)OCCOc1ccccc1`, the max response was 2.45%. The same measure, in the same setting: under `C[C@@H]1C[C@H]2[C@@H]3CCC4=CC(=O)C=C[C@]4(C)[C@@]3(F)[C@@H](O)C[C@]2(C)[C@@]1(O)C(=O)COC(=O)c1ccncc1` stands -17.8%. In the case of `C=CC(=O)OCCOCCOC(=O)C=C`, the Potency is 31 µM (active). In the case of `O=C(O)CNCC(=O)O`, the max response is -8.46%. Turning to `CCCn1cnc2c1c(=O)n(CCCCC(C)=O)c(=O)n2C`, the max response is -0.107%. The same measure, in the same setting: under `Brc1c2ccccc2c(Br)c2ccccc12` stands 1.72%; under `COc1cccc(N(C)C(=S)Oc2ccc3c(c2)CCCC3)n1`, -20.4%.

The record behind these values is PubChem BioAssay (Tox21).
